This is an account of results in PubChem BioAssay (NCATS).

Each structure is given as a SMILES string. Results filed as inconclusive are left out. A number with no mark means an inactive call. Activity calls are given as the source filed them. Calls come from the whole dose curve; as a rule, active = well fitted inhibition curve with a large enough effect; inconclusive = small, poorly fitted or top-dose-only effect; inactive = no such curve, though single readings can be large or run the other way.
% is set by controls: 0 for no effect and ±100 for the full control effect.

The assay can be described thus: Primary qHTS for small molecule stabilizers of the endoplasmic reticulum resident proteome: Secreted ER Calcium Modulated Protein (SERCaMP) assay (AID 1508630). Particulars: SH-SY5Y GLuc-SERCaMP (Gaussia luciferase released on ER calcium loss) secretion, thapsigargin, luminescence; series mostly up to 38.4 µM; activity change, negative = inhibition: at the top concentration. The source says:
Assay Provider: Brandon K. Harvey Ph.D.
National Institute on Drug Abuse, National Institutes of Health, Baltimore, MD
Endoplasmic reticulum (ER) dysregulation is associated with human pathologies including neurodegenerative, cardiovascular, muscular, and diabetic conditions. Maintenance of ER calcium is critical for functions of the ER and its depletion can lead to loss of ER resident proteins, in a process termed exodosis. Therapeutic compounds capable of attenuating the redistribution of ER proteins under pathological conditions may slow or stop disease progression. To identify such compounds, we performed a quantitative high-throughput screen (qHTS) using the SERCaMP assay, which monitors secretion of ER resident proteins triggered by calcium depletion.
SERCaMP was initially developed as a reporter of ER calcium homeostasis using a Gaussia luciferase with a modified signal peptide and carboxy-terminus (GLuc-SERCaMP), modifications that confer secretion of the reporter in response to ER calcium depletion (Henderson et al., 2014). The assay was used to screen 9,501 compounds, including a collection of drugs approved by the FDA (US), EMA (EU), NHI (Japan), and HC (Canada) regulatory agencies (Huang et al., 2011). Since the SERCaMP reporter reflects the exodosis phenomenon (Trychta et al., 2018a), compounds identified in the screen have the potential to prevent exodosis by different mechanisms such as stabilizing ER calcium or augmenting ERS retrieval.
1. Henderson, M.J., Wires, E.S., Trychta, K.A., Richie, C.T., and Harvey, B.K. (2014). SERCaMP: a carboxy-terminal protein modification that enables monitoring of ER calcium homeostasis. Mol Biol Cell 25, 2828-2839.
2. Huang, R., Southall, N., Wang, Y., Yasgar, A., Shinn, P., Jadhav, A., Nguyen, D.T., and Austin, C.P. (2011). The NCGC pharmaceutical collection: a comprehensive resource of clinically approved drugs enabling repurposing and chemical genomics. Sci Transl Med 3, 80ps16.
3. Trychta, K.A., Back, S., Henderson, M.J., and Harvey, B.K. (2018a). KDEL Receptors Are Differentially Regulated to Maintain the ER Proteome under Calcium Deficiency. Cell Rep 25, 1829-1840 e1826.
SEQUENCE No. (1, 2, 3, etc.); […] (e.g., Cells, Incubation, Reagent, etc.); VALUE and DESCRIPTION.
1; Reagent; 5 uL; 1000 SH-SY5Y cells per wells
3; Compound; 23 nL; Control inhibitor / compound library
5; Reagent; 100 nM; Thapsigargin
7; Reagent; 1 uL; 0.5x coelenterazine
8; Detection; Luminescence; ViewLux imaging system
NOTES (numbers refer to sequence above)
1; SH-SY5Y human neuroblastoma cells stably expressing GLuc-SERCaMP (SH-SY5Y-GLuc-ASARTDL) cells were seeded in 1,536 well white tissue culture treated plates (Corning, Cat# 7464) in DMEM-high glucose-sodium pyruvate (ThermoFisher Scientific, Cat #10569) supplemented with 10% bovine growth serum (Hyclone), 10 U/ml penicillin (Gibco), 10 ug/ml streptomycin (Gibco), and 20 mM HEPES.
2; Assay plates were incubated for 5 hour at 37C in a humidified incubator containing 5% CO2.
3; qHTS libraries (23 nl, final concentrations of 1.53 uM, 7.67 uM, 38.3 uM) or controls (neutral control: DMSO, positive control: dantrolene) were added using a Kalypsis pin-tool Robotic System equipped with 1536 pinheads.
4; Cells were then incubated for 16 hours at 37C, 5% CO2.
5; Thapsigargin was added at 100 nM to deplete ER calcium stores.
6; Cells were incubated for 4 hour (37 °C, 5% CO2)
7; Gaussia luciferase in the medium was measured by adding 1 ul of 0.5x coelenterazine (final concentration 0.07x) prepared in Gaussia Luciferase Glow Assay Buffer (Pierce), without addition of the Cell Lysis Buffer Reagent.
8; Luminescence was measured using a ViewLux […] CCD imaging system (Perkin Elmer) equipped with clear filters. […] The same controls were also used for the calculation of the Z' factor, a measure of assay quality control, as previously described (Zhang et al., 1999). […]
On the technique in general: qHTS replaces the single test concentration by a dilution series.
As to `CCOC(=O)CN1C(=O)CC(C[C@@H](O)C2C[C@@H](C)C[C@H](C)C2=O)CC1=O` (stereo not given in full), the “activity change, negative = inhibition” value was 45.4%.

Regarding `C[C@H]1O[C@@H](O[C@H]2[C@@H](O)C[C@H](O[C@H]3[C@@H](O)C[C@H](O[C@H]4CC[C@]5(C)C6CC[C@]7(C)[C@@H](C8=CC(=O)OC8)CC[C@]7(O)C6CC[C@@H]5C4)O[C@@H]3C)O[C@@H]2C)C[C@H](O)[C@@H]1O` (stereo not given in full), the “activity change, negative = inhibition” value is 17.8%.

Consider `CCN1C[C@]2(COC(=O)c3ccccc3N3C(=O)CC(C)C3=O)CC[C@H](OC)[C@@]34C5C[C@@H]6[C@@H](OC)C[C@@](O)(C5[C@H]6OC)[C@](O)([C@@H](OC)C23)[C@@H]14` (stereo not given in full), for which the “activity change, negative = inhibition” value was 34.4%.

Take `CC[C@]1(C2=NCCN2)Cc2ccccc2O1`: the “activity change, negative = inhibition” value is 6.25%.

Consider `N[C@H](CCCCCP(=O)(O)O)C(=O)O`, for which the Potency entry is “inactive”.

Turning to `COc1ccc(CCN)cc1`, the “activity change, negative = inhibition” value was 15.4%.

For the compound `CCCC(=O)OCC[N+](C)(C)C`, the “activity change, negative = inhibition” value was -23.3%.

For `COC[C@H]([C@@H](O)[C@@H](O)C(=O)NCC[C@@H](C)c1nc(/C=C/C[C@H]2OC3(C[C@H](O)[C@H]2C)OC([C@@H](C[C@@H](O)[C@@H](C)[C@@H](O)[C@@H](C)/C=C(C)/C(C)=C/C=C/C(C)=C\C#N)OC)[C@@H](OP(=O)(O)O)C3(C)C)co1)N(C)C` (stereo not given in full), the activity change, negative = inhibition is 257% [at 1.51 µM].

Take `CO[C@@H]1C[C@@H](C[C@H]2CC[C@H](C)[C@@H]([C@@H](C)C(=O)O)O2)O[C@]2(O[C@](C)([C@H]3CC[C@@](C)(C4OC([C@H]5O[C@@](O)(CO)[C@H](C)C[C@@H]5C)C[C@@H]4C)O3)C[C@H]2C)[C@@H]1C` (stereo not given in full): the “activity change, negative = inhibition” value is -29.5% [at 21.6 µM].

On to `C=C(C)[C@H]1C2C(=O)O[C@H]1[C@H]1OC(=O)[C@@]34O[C@@H]3C[C@]2(O)[C@@]14C`, for which the “activity change, negative = inhibition” value was -23.4%.

As for `O=C1CC[C@@]2(O)[C@H]3Cc4ccc(O)c5c4[C@@]2(CCN3CC2CC2)[C@@H]1O5`, the “activity change, negative = inhibition” value is -16%.

As for `O=C1CS[C@@H](c2ccccc2Cl)c2cc(Cl)ccc2N1`, the “activity change, negative = inhibition” value is 4.46%.

For `CC(C)=CCCC1(C)C=Cc2c(O)c3c(c(CC=C(C)C)c2O1)OC12C(=CC4CC1C(C)(C)OC2(C/C=C(/C)C(=O)O)C4O)C3=O` (stereo not given), the “activity change, negative = inhibition” value was 330%.

As for `CCN1C[C@]2(COC)[C@H](O)C[C@H](OC)[C@]34C1C([C@H](OC)[C@H]23)[C@]1(OC(C)=O)C2[C@@H](OC(=O)c3ccccc3)C(O)(C[C@H]24)[C@@H](OC)[C@@H]1O`, the “activity change, negative = inhibition” value was 28% [at 21.6 µM].

As to `CCN1C[C@]2(C)CC[C@H](OC)[C@@]34[C@H]1C1(OCO[C@@]15C[C@H](OC)C1C[C@]3(O)C5[C@H]1OC)[C@@H](O)[C@H]24`, the “activity change, negative = inhibition” value was -20.9%.

For the compound `COc1ccc2c(CCN)c[nH]c2c1`, the “activity change, negative = inhibition” value is -8.77%.

As to `COc1ccc2[nH]c3c(c2c1)CCNC3C` (stereo not given), the “activity change, negative = inhibition” value was -13.5%.

`O=C1Nc2cc(Cl)c(Cl)cc2N2CCNC[C@H]12`: the “activity change, negative = inhibition” value is -17.7%.

On to `C[C@@H]1O[C@@H](O[C@H]2C[C@@H](O)[C@]3(CO)[C@@H]4C(CC[C@]3(O)C2)[C@@]2(O)CC[C@H](C3=CC(=O)OC3)[C@@]2(C)C[C@H]4O)[C@H](O)[C@H](O)[C@H]1O` (stereo not given in full), for which the “activity change, negative = inhibition” value was 46%.

Take `COC(=O)C1=CO[C@@H](C)[C@@H]2CN3CC[C@]4(C(=O)Nc5c4ccc(OC)c5OC)[C@H]3C[C@H]12`: the “activity change, negative = inhibition” value was -0.283%.

For the compound `CC(C)C[C@H](NC(=O)[C@H](Cc1ccccc1)NC(=O)CNC(=O)[C@@H](NC(=O)[C@@H](N)Cc1ccc(O)cc1)[C@H](C)O)C(=O)N[C@H](C(=O)O)[C@H](C)O`, the activity change, negative = inhibition was -27.9% [at 3.88 µM].

For the compound `O=C1C2CCN(CC2)C1(CO)CO`, the “activity change, negative = inhibition” value is -1.03%.

For the compound `CC1OC(=O)[C@@H](C(C)C)NC(=O)C(C(C)C)OC(=O)[C@H](C(C)C)NC(=O)C(C)OC(=O)[C@@H](C(C)C)NC(=O)C(C(C)C)OC(=O)[C@H](C(C)C)NC(=O)C(C)OC(=O)[C@@H](C(C)C)NC(=O)C(C(C)C)OC(=O)[C@H](C(C)C)NC1=O` (stereo not given in full), the “activity change, negative = inhibition” value is 98%.

For `CN(C(=O)Cc1ccc(Cl)c(Cl)c1)[C@H](CN1CCCC1)c1cccc(N=C=S)c1`, the “activity change, negative = inhibition” value is 411%.

On to `CCCCC/C=C\C[C@@H](/C=C/C=C\C/C=C\CCCC(=O)O)OO`, for which the activity change, negative = inhibition was -39.3% [at 0.478 µM].

As for `CN1Cc2ccccc2[C@@H]2c3cccc4[nH]cc(c34)C[C@H]21`, the Potency result is “inactive”.

With `COc1cccc2c1cc([N+](=O)[O-])c1c(C(=O)O)cc3c(c12)OCO3`, the “activity change, negative = inhibition” value is -13.5%.

Consider `N[C@H](CP(=O)(O)O)C(=O)O`, for which the “activity change, negative = inhibition” value is -14.5%.

In the case of `CCCCCCCCCCCCCCCCOC[C@@H](COP(=O)([O-])OCC[N+](C)(C)C)OC(C)=O`, the activity change, negative = inhibition is -29.1% [at 3.88 µM].

Regarding `Cn1cccc1-c1cccnc1`, the “activity change, negative = inhibition” value was -27.1%.

With `C=C(C)[C@H]1CN[C@H](C(=O)O)[C@@H]1CC(=O)O`, the “activity change, negative = inhibition” value is -24.9%.

As for `CN1[C@@H]2CC[C@H]1CC(OC(=O)N1Cc3ccccc3NC1=O)C2` (stereo not given in full), the “activity change, negative = inhibition” value was -30.7%.

For the compound `CC1CCC2C(C)C(=O)OC3O[C@]4(C)CCC1[C@@]32OO4` (stereo not given in full), the “activity change, negative = inhibition” value was -26.9%.

For the compound `S=C=Nc1cccc(C2(N3CCCCC3)CCCCC2)c1`, the “activity change, negative = inhibition” value is 37%.

In the case of `Cc1o[nH]c(=O)c1C[C@@H](N)C(=O)O`, the “activity change, negative = inhibition” value is -33.5%.

Take `C#CCN1C(C)=C(C(=O)CCO)[C@@H](c2cccc(-n3oo3)c2)C(C(=O)OC)=C1C`: the “activity change, negative = inhibition” value was -18.5%.

As to `CCOC(=O)c1ncn2c1[C@H]1CCCN1C(=O)c1cc(OC)ccc1-2`, the “activity change, negative = inhibition” value is 12.1%.

In the case of `CCCC[C@H]1C(=O)O[C@H](C)[C@H](NC(=O)c2cccc(NC=O)c2OC)C(=O)O[C@@H](C)[C@@H]1OC(=O)CC(C)C`, the “activity change, negative = inhibition” value was 22.7%.

Consider `C[C@]12CCC3C(CC[C@H]4C[C@H](O)CC[C@]34C)[C@@H]1CC[C@@H]2C(=O)CO` (stereo not given in full), for which the “activity change, negative = inhibition” value was -7.71%.

Consider `CC(=O)N1CC[N+](C)(C)CC1`, for which the Potency result is “inactive”.
